This is a sample that favours compounds with a hit; in the whole collection about 1.1% have one here.
PrPC TRFRET: reduces human prion protein on the cell surface. P04156. cell surface PrPC, TR-FRET read-out. inhibition, % at 13.8 µM. actives 0.43% (n = 370,000); in the data active = inhibition above about 24%; note: 0% = median of the test wells and 100% = reference compound wells
DUSP3 inh: blocks human VHR1 dual specificity phosphatase; P51452; recombinant VHR phosphatase, pNPP absorbance; inhibition, % at 13.3 µM; actives 0.52% (n = 290,000); in the data active = inhibition above about 50%
SARS 3CLpro inh: SARS-CoV 3CLpro protease inhibition; actives 0.14% (n = 290,000); recombinant SARS-CoV 3CLpro, quenched FRET peptide cleavage; inhibition, % at 6 µM; P0C6X7; in the data active = inhibition above about 12%
BJeLR viability: kills HRASV12-expressing BJeLR cells; BJeLR (HRASV12) viability, CellTiter-Glo ATP luminescence, 48 h; inhibition, % (test concentration not listed); actives 0.17% (n = 300,000); in the data active = inhibition above about 50%
PrPC confirm: confirmation of inhibitors of cell surface human prion protein; shares compounds with PrPC TRFRET; cell surface PrPC level, TR-FRET; inhibition, % at 13.8 µM; actives 65% (n = 1,500); in the data active = inhibition above about 25%
LD9 tox: kills or reduces viability of LD9 cells in PrPc counter-screen; shares compounds with PrPC TRFRET; LD9 cells cytotoxicity, luminescence viability; inhibition, % at 13.8 µM; actives 29% (n = 1,500); AID 743201; in the data active = inhibition above about 9.5%
Numbers without * were called inactive; · = no result given; ! = not active in a repeat.

SMILES	PrPC TRFRET	DUSP3 inh	SARS 3CLpro inh	BJeLR viability	PrPC confirm	LD9 tox
CC(C)c1oc(=O)cc2c1[C@@H](O)[C@H]1OC(=O)[C@@]3(C)C[C@@H](O)[C@@H](O)[C@@]2(C)C13 (stereo partly specified)	63.9*	16.3	4.5	13.2	58.5*	11.2*
NC(=O)c1cccc(-c2cc(Nc3ccc(OC(F)(F)F)cc3)ncn2)c1	51.3*	15.2	·	6.7	24.2	6.6
COc1ccc(NCC(=O)Nc2cc(S(=O)(=O)N3CCOCC3)ccc2N2CCOCC2)c(OC)c1	24.8*	-2.7	1.2	4.5	-0.1	-0.4
COC(=O)OCC12CCC(O1)C1(C)C(=O)OCC21 (stereo unspecified)	-0.4	-5.3	2.2	-1.0	·	·
CC1CCCN(S(=O)(=O)c2ccc(NC(=O)C3CCN(C(=O)c4ccco4)CC3)cc2)C1 (stereo unspecified)	2.2	33.9	1.7	-2.7	·	·
COC(=O)[C@]12C[C@H](CC(=O)N3CCOCC3)C(=O)N(Cc3ccccc3)C1=C[C@H](C(C)(C)C)O[C@@H]2C	2.3	·	·	·	·	·
O=[N+]([O-])c1cc(S(=O)(=O)Nc2ccccc2)ccc1NCc1ccccc1	-3.5	25.5	2.0	-8.5	·	·
O=C(COn1nnc2ccc(S(=O)(=O)N3CCOCC3)cc21)Nc1c(F)c(F)c(F)c(F)c1F	0.2	20.8	1.6	-2.6	·	·
COC(=O)C1=CC(=O)C=C(OC)[C@@]12Oc1cc(C)cc(OC)c1C2=O	58.6*	·	·	·	1.4	97.7*
Cc1ccc(CN2CCCCC(NC(=O)c3ccc(COc4ccccc4)cc3)C2=O)cc1 (stereo unspecified)	25.4*	·	·	·	19.1	0.7
CCOC(=O)C(C)Sc1nc(-c2ccco2)cc(C(F)(F)F)c1C#N (stereo unspecified)	33.0*	-6.6	-1.9	3.2	49.3*	-1.1
O=C(CSc1ccccc1F)OCC(=O)N1CCN(C(=O)c2ccco2)CC1	-2.8	·	·	11.0	·	·
Cc1nnc(NC(=O)c2cc(S(=O)(=O)N(C)C)ccc2N2CCCC2)s1	24.8*	·	·	·	24.0	-3.9
Cc1cc2c(cc1C)C(c1cc(Br)ccc1F)CC(=O)N2 (stereo unspecified)	8.9	-1.2	7.0	12.4	·	·
S=c1nc(Cc2ccc(Cl)cc2)[nH]c2ccccc12	29.2*	23.8	4.3	-3.1	59.8*	-2.9
CC(C)(C)OC(=O)N1CCC(N[C@@H](Cc2c[nH]c3ccccc23)C(=O)NCC(c2ccccc2)c2ccccc2)(C(=O)NC2CCCCC2)CC1	12.3	·	·	·	·	·
COc1ccc(S(=O)(=O)Nc2ccc(C)cc2)cc1N(C)S(=O)(=O)c1ccc(Cl)cc1	24.7*	3.8	8.5	-9.6	16.3	3.0
O=C(O)/C=C/c1ccc([N+](=O)[O-])o1	-17.6	29.7	-0.5	0.9	·	·
c1ccc(Cc2nnc(Sc3ccccc3)c3ccccc23)cc1	52.5*	-2.4	-0.7	-3.0	71.2*	-14.0
Cc1ncc(CO)c(/C=N/NC(=O)c2cc3c(s2)CCCC3)c1O	39.8*	5.2	1.2	8.2	23.2	14.9*
Cc1ccc2c(c1)[nH]c1c(N3CCN(Cc4ccccc4)CC3)ncnc12	29.7*	2.6	-1.9	12.3	22.3	50.2*
CC(C)c1nc(SCC(=O)Nc2nccs2)c2ccccc2n1	50.5*	15.3	0.2	-9.7	89.6*	-3.7
NC(=O)C1CCN(C(=O)c2cc(-c3ccc(Cl)cc3)nc3ccccc23)CC1	-10.2	·	·	·	·	·
C=CCn1cc(/C=N/Nc2nc3ccccc3[nH]2)c2ccccc21	27.2*	-6.1	-2.3	4.4	23.6	14.4*
COC(=O)C1=C(C)N(C)C(=NCc2ccc3c(c2)OCO3)NC1c1ccc(F)cc1 (stereo unspecified)	-1.1	·	·	·	·	·
SMILES	PrPC TRFRET	DUSP3 inh	SARS 3CLpro inh	BJeLR viability	PrPC confirm	LD9 tox
O=C(CCCOc1ccccc1)Nc1cccc(S(=O)(=O)N2CCCCC2)c1	3.7	·	·	·	·	·
OC[C@H]1O[C@@H](c2nc3ccc(-c4nc(-c5ccc(Br)cc5)no4)cc3[nH]2)C[C@@H]1O	29.1*	·	·	·	20.9	4.5
CN1C(=O)N(C)C(=O)C2(Cc3cc(N)ccc3N3CCN(c4ccccc4F)CC32)C1=O (stereo unspecified)	-0.1	15.3	1.9	0.4	·	·
O=C(CCSc1ccc(Cl)cc1)N1CCN(c2ccc(O)cc2)CC1	38.3*	13.3	3.8	-17.2	28.3*	1.0
O=C(O)CCCCCCC1C(=O)NC(=O)N1CCC(O)C1CCCCC1 (stereo unspecified)	26.6*	24.0	-2.7	6.6	19.4	-7.8
O=c1c2cn[nH]c2[nH]c(=S)n1-c1cccc2ccccc12	40.0*	-5.6	-3.5	2.8	45.9*	-6.1
Cc1ccc2[nH]c3c(=S)nc[nH]c3c2c1	129.1*	25.6	1.5	2.2	147.3*	3.5
O=c1[nH]c(=S)[nH]c2c1C(c1ccc(Cl)cc1)OC(C1CCCCC1)C2 (stereo unspecified)	3.9	·	·	·	·	·
CC(=NCc1cccnc1)c1c(O)n(-c2ccccc2C)c(=O)[nH]c1=O	3.2	20.2	6.1	4.4	·	·
c1cncc(Nc2nc(-c3cccnc3)cs2)c1	-3.6	-2.6	-1.2	4.5	·	·
CC(CC(=O)N1CCc2ccccc21)n1cccn1 (stereo unspecified)	-4.7	24.6	-0.1	8.3	·	·
CCCc1noc2c1/C(=N\O)CC(c1ccccc1)C2 (stereo unspecified)	24.4*	29.0	1.9	4.1	5.4	6.2
Cc1cc(C)c2nc(SC3CCOC3=O)cc(C)c2c1 (stereo unspecified)	77.5*	3.0	-5.2	-5.5	86.5*	-7.4
Cc1ccc(S(=O)(=O)Nc2cc(-c3ccccc3)nn2C)cc1	2.1	27.7	0.3	-6.1	·	·
O=C(CNS(=O)(=O)c1c(F)cccc1F)NC1CCCc2ccccc21 (stereo unspecified)	2.0	·	·	·	·	·
O=C(CCS(=O)(=O)c1ccc(F)cc1)N1CCOCC1	4.0	7.4	1.6	2.0	·	·
Cc1cc(Br)c2nc3c(c(C(=O)O)c2c1)CCCCC3	116.6*	22.5	1.9	-5.8	131.6*	-4.3
O=S(=O)(C/C(=C/CO)S(=O)(=O)c1ccccc1)c1ccccc1	86.5*	14.3	1.6	25.6	92.1*	2.9
Nc1nc(-c2cccs2)c(-c2cccs2)s1	24.8*	6.0	-0.2	-1.2	19.8	-0.8
C=CCN(CC#CC1=CCCCC1)Cc1ccccc1	9.4	·	·	·	·	·
O=C(O)CSc1ncnc2scc(-c3ccc(Br)cc3)c12	26.6*	28.8	-2.5	2.1	23.8	-3.1
COC1CC(NC(C)=O)C(OC(=O)c2ccccc2)C(CBr)O1 (stereo unspecified)	-0.1	·	·	·	·	·
N/C(=N\OC(=O)COc1ccc(Br)cc1Cl)c1ccccn1	20.4	1.7	0.8	-9.1	·	·
COc1ccc(OCC(=O)OCC(=O)NC2CCCCC2C)cc1 (stereo unspecified)	4.1	·	·	·	·	·

Source: PubChem
